Consider seven compounds from PubChem BioAssay (NCATS).

Experiment [1] can be described thus: qHTS Assay for Identifying Gametocytocidal Compounds (AID 743244). Further: potency means the concentration at half of the fitted maximal effect.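 On max response: on the % scale 0 is the no-effect control and ±100 the full control effect; actives lower the fluorescent signal which means gametocytes are killed.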 To be noted: P. falciparum 3D7 stage III-V gametocytes, alamarBlue, 72 h; max response: stronger effect = lower value. A digest of the protocol: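 Stage III-V P. falciparum 3D7 gametocytes, 20,000 per well, were exposed to compounds for 72 h at 37C, 5% CO2. AlamarBlue was then added for 24 h and viability was read as fluorescence at Ex 525/Em 598 nm.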
For orientation: In qHTS, concentration-response curves come from the screen itself.

Experiment [2] in a line: qHTS assay to identify small molecule inhibitors of chordoma cells - UCH-1 (AID 1259355). Further: on the % scale 0 is the no-effect control and ±100 the full control effect; nearly all actives have a fitted effect of over 55% in size. The procedure, abridged:
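Luminescent ATP read-out (CellTiter-Glo, 30min at room temperature) measured viability of UCH-1 cells exposed for 48hr to test drugs at 15 concentrations, co-dosed with a five-agent combination of auranofin, camptothecin, doxorubicin, rubitecan and topotecan.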

Experiment [3] in a line: qHTS assay for small molecule agonists of the antioxidant response element (ARE) signaling pathway measured by Nrf2-dependant transcriptional activity (AID 720636; active means well fitted curve in the direction sought with a large enough effect in the repeat runs; an effect the other way counts as inactive or inconclusive; further: % of control where 0% means no effect). A digest of the protocol: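 Quantitative HTS format in HepG2 cells stably expressing an ARE-luciferase reporter; 16 hr compound treatment at 37 C, luciferase signal detected with ONE-Glo.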
The nature of experiment [4]: qHTS assay for small molecule antagonists of the retinoid-related orphan receptor gamma (ROR-gamma) signaling pathway - cell viability counter screen (AID 720652; active means well fitted curve in the direction sought with a large enough effect in the repeat runs; an effect the other way counts as inactive or inconclusive;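 further: series mostly up to about 92 µM; compound exposure lasted 16 hr before ATP read; on the % scale 0 is the no-effect control and ±100 the full control effect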). A digest of the protocol:
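Luminescence from CellTiter-Glo after 30 min at room temperature reported cellular ATP as the cytotoxicity measure. Cells were the CHO reporter line with doxycycline-induced ROR-gamma expression, exposed to compound for 16 hr at 37 C.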

Experiment [5] in a line: qHTS assay for small molecule agonists of the antioxidant response element (ARE) signaling pathway measured by Nrf2-dependant transcriptional activity - cell viability counter screen (AID 720653; active means well fitted curve in the direction sought with a large enough effect in the repeat runs; an effect the other way counts as inactive or inconclusive; further: on the % scale 0 is the no-effect control and ±100 the full control effect). The settings on record: ARE-bla HepG2 viability, CellTiter-Glo ATP luminescence, 16 h; max response: stronger effect = lower value. The procedure, abridged: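 ARE-bla HepG2 cells (2,000/well) rested 5 hrs at 37C/5% CO2, then exposed to compounds in DMSO for 16 hrs. Viability was read in the same wells as intracellular ATP by luminescence, 30 min at room temperature after reagent addition.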

The nature of experiment [6]: qHTS assay for cell viability of HEK293 cells (AID 743288). Further: on the % scale 0 is the no-effect control and ±100 the full control effect; nearly all actives have a fitted effect of over 50% in size. To be noted: ATP luminescence (CellTiter-Glo), 18 h; max response: stronger effect = lower value. The procedure, abridged: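 The Tox21 protocol used parental HEK293 cells treated for 18 h at 37 C with compounds delivered by pintool; ATP-coupled luminescence after 30 min at room temperature gave viability.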
Experiment [7] can be described thus: qHTS assay for cell viability of the p53RE-bla HCT-116 cell line (AID 743292). Further: on the % scale 0 is the no-effect control and ±100 the full control effect; nearly all actives have a fitted effect of over 55% in size. The procedure, abridged: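 Viability of compound-treated p53RE-bla HCT-116 cells is taken from ATP-dependent luciferase luminescence. Treatment lasts 16 h at 37 C after a 5 h settling period; detection follows 30 min at room temperature.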
Experiment [8] in a line: qHTS for Activators of Parkin Expression: LOPAC Validation Assay (FLuc Reporter) (AID 720573;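 further: 0% = DMSO and 100% = positive control compounds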). The procedure, abridged: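 A neuronal cell line harbouring FLuc and NLuc reporters behind the Parkin promoter was exposed to compounds for 24 h. Firefly luciferase signal, measured after 10 min with detection reagent, was scaled to DMSO and positive-control wells.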
The target in experiment [9] is T1, Hexokinase-4 (Homo sapiens) + Glucokinase regulatory protein (Homo sapiens) (UniProt P35557+Q14397). Nature of the experiment: qHTS assay for inhibitors of recombinant human GCK-GKRP interaction: Diaphorase-coupled assay (AID 743205). The procedure, abridged: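 Inhibitors of the GCK–GKRP complex relieve GKRP suppression of GCK, detected through a G6PDH–diaphorase cascade reducing resazurin. Human GST-GCK and FLAG-GKRP are used at 10 nM with 5 mM glucose and 0.4 mM ATP.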
T1 sequence (P35557 whole entry, looked up): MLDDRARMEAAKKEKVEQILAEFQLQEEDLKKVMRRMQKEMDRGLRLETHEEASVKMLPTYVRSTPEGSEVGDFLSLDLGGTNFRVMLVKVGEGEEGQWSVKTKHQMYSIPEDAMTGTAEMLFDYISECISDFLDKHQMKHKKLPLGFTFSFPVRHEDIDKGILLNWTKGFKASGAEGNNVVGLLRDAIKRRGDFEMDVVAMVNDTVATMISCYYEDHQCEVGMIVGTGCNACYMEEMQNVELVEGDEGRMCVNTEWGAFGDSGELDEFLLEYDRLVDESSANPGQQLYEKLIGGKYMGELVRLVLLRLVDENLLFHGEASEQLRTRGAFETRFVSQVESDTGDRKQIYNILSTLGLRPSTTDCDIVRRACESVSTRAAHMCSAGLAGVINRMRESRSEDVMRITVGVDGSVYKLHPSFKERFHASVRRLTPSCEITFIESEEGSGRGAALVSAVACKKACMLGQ
T1 sequence (Q14397 whole entry, looked up): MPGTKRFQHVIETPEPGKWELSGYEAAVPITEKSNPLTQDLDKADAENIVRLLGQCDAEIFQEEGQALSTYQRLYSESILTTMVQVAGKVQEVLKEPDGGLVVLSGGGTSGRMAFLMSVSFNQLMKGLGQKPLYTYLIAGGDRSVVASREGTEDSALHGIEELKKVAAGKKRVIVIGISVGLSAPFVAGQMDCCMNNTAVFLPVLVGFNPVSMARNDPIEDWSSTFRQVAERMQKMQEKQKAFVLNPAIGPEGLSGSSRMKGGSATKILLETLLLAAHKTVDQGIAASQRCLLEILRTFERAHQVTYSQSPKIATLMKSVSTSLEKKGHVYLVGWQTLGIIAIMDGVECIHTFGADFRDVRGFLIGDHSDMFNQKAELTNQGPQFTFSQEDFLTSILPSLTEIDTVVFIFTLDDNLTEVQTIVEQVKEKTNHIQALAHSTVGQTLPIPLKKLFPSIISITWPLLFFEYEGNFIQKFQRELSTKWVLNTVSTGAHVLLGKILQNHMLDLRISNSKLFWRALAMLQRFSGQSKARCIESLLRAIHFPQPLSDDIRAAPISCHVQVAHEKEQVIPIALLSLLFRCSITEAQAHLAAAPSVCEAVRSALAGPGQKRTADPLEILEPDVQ

Experiment [10] has as its target T1, Hexokinase-4 (Homo sapiens) + Glucokinase regulatory protein (Homo sapiens). Description: qHTS assay for inhibitors of recombinant human GCK-GKRP interaction: ADP-Glo assay (AID 743206).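 Further: plate controls were DMSO plus enzyme for no effect and no enzyme for full effect.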 A digest of the protocol: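 GST-GCK and FLAG-GKRP (15 nM each in the dispensed mix, with 2 uM S6P) react with 0.4 mM ATP and 5 mM glucose (final) in Hepes pH 7.6 for 60 min at room temperature. ADP is measured by ADP-Glo luminescence.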

Experiment [11] has the same target. Nature of the experiment: qHTS assay for inhibitors of recombinant human GCK-GKRP interaction: HTRF assay (AID 743207).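 Further: 0% = DMSO with GCK present and -100% = DMSO wells lacking GCK.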 The procedure, abridged: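 Steps: dispense GCK–GKRP complex (5 nM each, GST- and FLAG-tagged) with 2 uM S6P; pin in compounds; add XL665/Eu-cryptate-labelled antibodies; incubate 60 min at room temperature; read time-resolved FRET at 665 and 615 nm.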

Values joined by “and” are separate entries in the source; they are usually repeats but may differ in a detail not shown here. Equal values may be shown once. A number with no mark means an inactive call. Records with an inconclusive call do not appear. Active and inactive are the calls of the source. Unless noted, the call rests on the fitted dose curve; in most records, active means well fitted curve in the direction sought with a large enough effect; inconclusive means small, poorly fitted or top-dose-only effect, or another doubt; inactive means no such curve, though single readings can be large; an effect the other way counts as inactive or inconclusive.

`CCCC(=O)OC(C(Cl)(Cl)Cl)P(=O)(OC)OC` (stereo unspecified): in [1], the max response was -0.455%. Further, the Potency entry in [2] was “inactive”.

Consider `CC(=O)O[C@H]1CC[C@@]2(C)C(=CC[C@@H]3[C@@H]2CC[C@]2(C)C(=O)CC[C@@H]32)C1`, for which the max response in experiment [1] was 5.11%. In experiment [2], the Potency result was “inactive”.

Take `O=C(O)C(Cl)(Cl)Cl`: the Potency entry in [3], in experiment [4] and in experiment [7] was “inactive” throughout. Moreover, the max response in [5] was -1.81% and -2.86%; in experiment [1], 5.93%; in [6] it was 7.06% and 1.52%.

With `CCCC(C)(COC(N)=O)COC(=O)NC1CC1` (stereo unspecified), in experiment [1], the max response is 6.87%. The Potency entry in experiment [2] is “inactive”.

For `S=C(S)N1CCNCC1`, in experiment [1], the max response is -5.89%. In [2], the Potency entry is “inactive”.

Turning to `CN1CC[C@@]2(C)c3cc(OC(=O)Nc4ccccc4)ccc3N(C)[C@@H]12`, the call in [8], in [10] and in experiment [11] was inactive. The Potency result in experiment [9] is “inactive”. In addition, the Potency in [1] was 1120 nM (active).

`O=C1CN(O)C(c2ccccc2)=c2cc(Cl)ccc2=N1`: in [1], the max response was 0.268%. Also, the Potency entry in [2] is “inactive”.
